Experimental data taken from PubChem BioAssay (NCI).
Compounds without any hit were thinned out: in the full panel of roughly 79,000, 15% have a hit. The source made the active and inactive calls. Cut-off read from the data, not from the text of the source: active = growth inhibition above about 70%; inactive = the rest.

Assay: NCI Yeast Anticancer Drug Screen. Data for the rad18 strain (AID 177)
Details: S. cerevisiae rad18 mutant growth inhibition; at 1.2 µM; hits give high values
Method in brief: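 DNA-repair-defective yeast; compound treatment; growth inhibition scored against vehicle.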

Compound	growth inhibition
CC(CN(C)C)C(=O)/C=C/c1ccc(Cl)c(Cl)c1 (centres undefined)	5% (inactive)
CCCCCCNCCCNc1c2cc(OC)ccc2nc2cccc([N+](=O)[O-])c12	89% (active)
NC(=S)N1N=C2c3ccccc3CC[C@H]2[C@@H]1c1ccc(Cl)cc1	1% (inactive)
C/C(=N/NC(=S)Nc1ccccc1C)c1ccccn1	0% (inactive)
O=C1/C(=C/c2ccc(Cl)c(Cl)c2)CNC/C1=C\c1ccc(Cl)c(Cl)c1	25% (inactive)
CC(C)OP(=O)(OC(C)C)C(=NCCO)NNc1ccc([N+](=O)[O-])cc1	20% (inactive)
N#CCC(=O)N/N=C(\c1ccccc1)C(c1ccccc1)C1(O)C(=O)Nc2c(Cl)ccc(Cl)c21 (centres undefined)	3% (inactive)
CC(C)(CN1CCCCC1)C(=O)CC(SCCS(=O)(=O)O)c1ccccc1 (centres undefined)	10% (inactive)
COC1=CCC23C(=O)C=CC(=O)C2(C1)C(=O)c1ccccc1C3=O (centres undefined)	-21% (inactive)
CCCCN(CCCC)c1ccc(N=Nc2ccc(S(=O)(=O)O)cc2)cc1	-18% (inactive)
c1ccc2nc3c(nc2c1)sc1ccccc13	4% (inactive)
O=C1c2ccccc2-c2ccc(N=Cc3ccccc3)cc21	-10% (inactive)
CNC(=S)N/N=C(/C)CCC/C(C)=N/NC(=S)NC	1% (inactive)
Nc1ccc(/C=C/c2ccc3cccnc3c2)cc1	1% (inactive)
COc1ccc2c3c1OC(C)C31CC(=O)CCC1CC2 (centres undefined)	-7% (inactive)
CCOC(=O)Nc1ccc(C)c(NC(=O)OCC)c1	8% (inactive)
CCN(CC)CCNc1ccc2nc(C)n3c4ccc(OC)cc4c(=O)c1c23	34% (inactive)

Compound	growth inhibition
C[N+](C)([O-])CCCNc1c2ccccc2nc2cccc([N+](=O)[O-])c12	95% (active)
O=C(c1cc(=O)c2ccc(O)cc2o1)c1ccc(Cl)cc1Cl	-6% (inactive)
CCCNC(=O)OCc1c(COC(=O)NCCC)c(-c2ccc(Cl)c(Cl)c2)n2c1CCC2	-35% (inactive)
O=C(Cc1ccccc1)NN1C(=O)C(Cl)C1c1cc(Br)cc(Br)c1O (centres undefined)	5% (inactive)
CCOC(=O)C(Cc1c2ccccc2cc2ccccc12)(NC(C)=O)C(=O)OCC	-5% (inactive)
O=[N+]([O-])/C=C/c1cc2ccc3ccccc3c2[nH]1	61% (inactive)
Fc1ccc(Nc2ccc3ccccc3c2)cc1	0% (inactive)
O=S1(=O)CCC2=CC(C(F)(F)F)=CC(C(F)(F)F)=CN21	54% (inactive)
CCCCS/C(=C(/C#N)C(N)=O)c1cc2c([nH]1)CCCC2	0% (inactive)
O=C(O)c1ccccc1C(=O)OC1CCc2ccccc2C1 (centres undefined)	-2% (inactive)
NC(=S)N/N=C1\c2ccccc2CCC1CCC1(O)CCc2ccccc2C1=O (centres undefined)	52% (inactive)
Cc1cccc2c(Cl)c3cccc(C)c3nc12	-3% (inactive)
CC(C)OC(=O)NNc1c(Cl)cc(Cl)cc1Cl	0% (inactive)
Nc1ccc2c(c1)C(=O)c1c(F)cccc1-2	1% (inactive)
N#CSCC1COc2ccccc2O1 (centres undefined)	-21% (inactive)
Cc1ccc(S(=O)(=O)NC(=O)C2C(=O)CC3(CCCCC3)CC2=O)cc1	-15% (inactive)
CC1=NN(C(=O)c2ccccc2O)C(=O)/C1=C/c1ccco1	0% (inactive)
